Mito fusion yeast: qHTS Assay for Small Molecule Inhibitors of Mitochondrial Division or Activators of Mitochondrial Fusion | Potency, µM (top dose mostly 46.1 µM), for inactives: at the highest dose growth rescue (activation), actives largely listed as activators | S. cerevisiae fusion-defective mutant growth rescue, CellTiterGlo 48 h | actives 0.23% (n = 320,000); also: % of control where 0% means no effect; nearly all actives have a fitted effect of over 45% in size
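Growth-rescue viability read-out: after 48 h at the non-permissive 37C in glycerol/ethanol YPEG, yeast mitochondrial fusion mutants are measured by CellTiterGlo luminescence; compounds (23 nl pinned per well) restoring growth score as division inhibitors or fusion activators.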
FUS suppressor: qHTS for Suppressors of FUS Proteinopathy: Primary screen using FUS-linked yeast assay. S. cerevisiae FUS-expressing, growth rescue, OD600, 24 h. Potency, µM (doses to about 76.6 µM), most hits filed as activators. actives 0.24% (n = 390,000). AID 1347120, 2019;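 also: plate controls were DMSO vehicle for no effect and reference control for full effect; nearly all actives have a fitted effect of over 55% in size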
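Yeast FUS proteinopathy model; galactose-induced FUS (2%), starting OD 0.005. Cpds in dilution series, 24hr, 30C, 99% humidity. Abs 600 nm growth. Pos ctrl CP55940 (top 92uM final); neg ctrl DMSO.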
gsp agonist: qHTS for Agonist of gsp, the Etiologic Mutation Responsible for Fibrous Dysplasia/McCune-Albright Syndrome: qHTS | gsp mutant cells, cAMP HTRF, 30 min | Potency, µM (top dose mostly 76.9 µM), for inactives: at the top dose activation (cAMP increase), usual class: activators | actives 0.13% (n = 340,000); active = well fitted activation curve with a large enough effect; inconclusive = small, poorly fitted or top-dose-only effect, or another doubt; inactive = no such curve, though single readings can be large or run the other way; cell line not stated here;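 also: phosphodiesterase inhibitor Ro 20-1724 added with compounds to block cAMP breakdown; nearly all actives have a fitted effect of over 60% in size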
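Cells in DMEM/10% FBS with G418 were pretreated with compounds in DMSO plus […] (300 uM stock) for 30 min at 37C. cAMP was measured by HTRF (cAMP-d2 plus anti-cAMP antibody-K) after 30 min at room temperature.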
12-LOX inh: Primary qHTS assay for inhibitors of human arachidonate 12S-lipoxygenase (ALOX12): Round 2; Polyunsaturated fatty acid lipoxygenase ALOX12 (Homo sapiens), P18054; purified 12hLO, xylenol orange hydroperoxide absorbance; Potency, µM (series often up to 108 µM), for inactives: at the highest dose activity change, negative = inhibition, most hits filed as inhibitors; actives 1.1% (n = 580,000); AID 1671190, 2021; also: % is scaled to controls: 0 for no effect and ±100 for the full control effect
Target sequence (P18054 whole entry, looked up): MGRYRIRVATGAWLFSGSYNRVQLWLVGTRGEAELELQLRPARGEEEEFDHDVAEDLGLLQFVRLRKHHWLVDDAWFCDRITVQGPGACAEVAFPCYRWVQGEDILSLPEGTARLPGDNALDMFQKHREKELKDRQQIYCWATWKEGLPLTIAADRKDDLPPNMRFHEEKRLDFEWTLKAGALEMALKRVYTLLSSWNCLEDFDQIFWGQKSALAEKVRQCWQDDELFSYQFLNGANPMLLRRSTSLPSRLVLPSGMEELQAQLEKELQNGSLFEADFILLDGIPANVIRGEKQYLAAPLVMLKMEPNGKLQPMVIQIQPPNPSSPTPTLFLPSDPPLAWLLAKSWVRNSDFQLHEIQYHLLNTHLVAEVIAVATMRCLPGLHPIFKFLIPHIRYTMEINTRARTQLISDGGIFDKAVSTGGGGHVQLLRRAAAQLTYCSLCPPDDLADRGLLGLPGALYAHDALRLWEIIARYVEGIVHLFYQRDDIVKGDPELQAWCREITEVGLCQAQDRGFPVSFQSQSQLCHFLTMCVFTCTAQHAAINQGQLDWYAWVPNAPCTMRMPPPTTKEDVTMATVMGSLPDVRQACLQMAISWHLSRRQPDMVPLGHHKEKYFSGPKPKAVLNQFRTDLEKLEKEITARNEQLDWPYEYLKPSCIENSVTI
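Hydroperoxide product was detected by ferrous iron/xylenol orange as the 573 to 405 nm absorbance ratio. Arachidonic acid at 40 uM (final) was turned over for 30 min at room temperature by 150 nM human 12hLO, pH 7.0 Hepes buffer, after 15 min compound preincubation.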
gsp antagonist: qHTS for Antagonists of gsp, the Etiologic Mutation Responsible for Fibrous Dysplasia/McCune-Albright Syndrome: qHTS; Potency, µM (highest dose often 76.9 µM), inactives show top-dose activity change, negative = inhibition, actives largely listed as inhibitors; gsp-mutant cells, cAMP HTRF, 30 min; actives 0.4% (n = 340,000); AID 624288, 2012; calls by dose curve; cell line not stated here;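 also: intracellular cAMP measured with PDE inhibitor Ro 20-1724 present during compound exposure; % is scaled to controls: 0 for no effect and ±100 for the full control effect; nearly all actives have a fitted effect of over 65% in size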
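HTRF cAMP measurement after 30 min RT detection following 30 min, 37C compound treatment alongside […] (added as 300 uM solution) in G418-selected cells seeded at 2000/well and grown 16–24 h.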
* = called active by the depositor; [ ] = remark or other dose. This is a sample that favours compounds with a hit; in the whole collection about 1.6% have one here. Unless noted, calls follow the shape of the dose curve; as a rule, active = well fitted curve in the direction sought with a large enough effect; inconclusive = small, poorly fitted or top-dose-only effect, or another doubt; inactive = no such curve, though single readings can be large; an effect the other way counts as inactive or inconclusive. Potency is read from the fitted curve at half-maximal effect.

`COc1ccccc1-c1c(C)nn2c(SCC(=O)NCc3ccc(C)cc3)cc(C)nc12` gave 12-LOX inh -33.9%.
Screening O=C(COC(=O)c1n[nH]c2ccccc12)Nc1ccc(Cl)cc1[N+](=O)[O-] returned Mito fusion yeast 17.0%, FUS suppressor inactive, gsp agonist -26.7%, 12-LOX inh -4.1% and gsp antagonist -21.1%.
`COC(=O)c1ccc(C2/C(=C(\O)c3cccc(OC)c3)C(=O)C(=O)N2c2ccccn2)cc1` (stereo not given) gave 12-LOX inh 1.12µM*.
For CCn1c(SCC(=O)Nc2ccc(F)cc2)nnc1C1CC1 the results were Mito fusion yeast -0.5%, FUS suppressor inactive, gsp agonist 9.1%, 12-LOX inh -5.8% and gsp antagonist 4.9%.
`O=C(c1ccc(F)cc1)N1CCC(c2nn(-c3ccc(Cl)cc3)c(=O)[nH]2)CC1` gave 12-LOX inh 35.5µM*.
For COc1cc(CNC(=O)c2ccc3c(c2)NC(=O)CS3)ccc1OCc1ccccc1 the results were 12-LOX inh -3.9%.
CCCCN(CCCC)Cc1cc(=O)oc2cc(C)c(O)cc12 was read as 12-LOX inh 39.8µM*.
`O=C1/C(=C/c2cccc(F)c2)CSc2ccc(F)cc21` gave 12-LOX inh -28.5%.
For CCN1CC(Nc2ccc(-c3nc(CCCc4ccccc4)no3)cn2)CC1=O (stereo not given) the results were 12-LOX inh 32.4%.
`CN1c2cc(C(=O)Nc3ccc(Br)cc3)ccc2C(=O)N2CCCCC21` (stereo not given) gave 12-LOX inh -15.6%.
CCCCC[n+]1cccc2c3ccccc3ccc21 was read as Mito fusion yeast 9.0%, FUS suppressor inactive, gsp agonist 10.6%, 12-LOX inh 44.7µM* and gsp antagonist 6.5%.
Screening CCOc1ccc(Nc2nc3ccccc3nc2NS(=O)(=O)c2cccc(Cl)c2)cc1 returned 12-LOX inh 1.9%.
For Cc1ccc(-c2nnc(C3CN(C(=O)c4ccc(C)c(F)c4)CC34CCOCC4)o2)cc1 (stereo not given) the results were 12-LOX inh 4.8%.
`COc1ccccc1OCCSc1nc2ccccc2o1` gave 12-LOX inh 5.0%.
`O=C(COC(=O)c1cc(=O)c2ccccc2o1)Nc1ccc(F)c(F)c1` gave 12-LOX inh 1.7%.
`CC(N)(C(=O)O)c1ccc(P(=O)(O)O)cc1` (stereo not given) gave 12-LOX inh 6.9%.
`O=S(=O)(c1ccc(F)cc1)N1CN(Cc2ccco2)c2nc3ccccc3nc21` gave Mito fusion yeast 8.5%, FUS suppressor 15.8µM*, gsp agonist inconclusive, 12-LOX inh inconclusive and gsp antagonist -24.6%.
For O=C(O)CCCN1C(=O)/C(=C\c2ccc(-c3nc4ccccc4s3)o2)SC1=S the results were Mito fusion yeast 1.9%, FUS suppressor inactive, gsp agonist -34.6%, 12-LOX inh 39.8µM* and gsp antagonist inconclusive.
`N#CCSc1nnc(-c2nn(Cc3ccccc3)c(=O)c3ccccc23)o1` gave 12-LOX inh -1.9%.
For O=C(Nc1ccccc1Cl)C(Cl)C(=O)c1ccccc1 (stereo not given) the results were Mito fusion yeast 4.9%, FUS suppressor inactive, gsp agonist -4.2%[15.4 µM], 12-LOX inh 20µM* and gsp antagonist 17.7%.
For CC(=O)Nc1ccc(-c2csc(NC(C)(C)C)n2)c(F)c1 the results were 12-LOX inh 11.2µM*.
Screening COc1cccc(-c2nccc(NCc3ccc(OC)cc3OC)n2)c1 returned 12-LOX inh -19.4%.
For C[C@H]1O[C@H](O[C@H]2[C@H](O[C@@H]3CC[C@@]4(C)C(CC[C@]5(C)C4CC=C4[C@@H]6CC(C)(C)CC[C@]6(C(=O)O[C@@H]6O[C@H](CO)[C@@H](O)[C@H](O)[C@H]6O)CC[C@]45C)C3(C)C)O[C@H](C(=O)O)[C@@H](O)[C@@H]2O)[C@@H](O)[C@@H](O)[C@@H]1O (stereo not given in full) the results were Mito fusion yeast 0.0%, FUS suppressor inconclusive, gsp agonist -34.6%, 12-LOX inh 32.7% and gsp antagonist -3.7%.
For Cc1ccc(S(=O)(=O)NC[C@H]2O[C@@H](CO)[C@@H](O)[C@H]2N2CCN(c3ncccn3)CC2)cc1 the results were 12-LOX inh 15.8µM*.
COc1ccc(C2CC(=O)N3CN(c4ccccc4F)CSC3=C2C#N)cc1OC (stereo not given) was read as Mito fusion yeast 1.2%, FUS suppressor inactive, gsp agonist inconclusive, 12-LOX inh inconclusive and gsp antagonist -7.0%.
COc1ccccc1NC(=O)Cn1c(=O)n(-c2cccc(C)c2)c(=O)c2c1cc(C)n2C was read as 12-LOX inh 15.4%.
S=C(NCCSc1ccc(Cl)cc1)NCCc1ccccc1 was read as 12-LOX inh 39.8µM*.
Screening CN(CC(=O)Nc1ccccc1C(F)(F)F)Cc1c(O)ccc2ccccc12 returned Mito fusion yeast -2.7%, FUS suppressor inactive, gsp agonist -1.9%[15.4 µM] and 12-LOX inh 7.08µM*.
